# Reference: PubChem BioAssay AID624310 (Broad Institute, 2012)
# Calls of active or inactive are those of the source.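 How the source made its calls: active means compound lowering absorbance whose fitted half-maximal concentration is at most twice its top valid dose; inconclusive means flat fit with 30 to 70% inhibition, or poor fit; inactive means the rest, including wrong-direction or flat responses.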
# Molecular target: Protein disulfide-isomerase (Homo sapiens) (UniProt P07237)
# Experiment: inhibition of PDI-catalysed insulin clumping – biochemical, turbidity, absorbance, dry powder samples, confirmation (AID 624310)
# Chain of Protein disulfide-isomerase (Homo sapiens) (P07237 whole entry, looked up): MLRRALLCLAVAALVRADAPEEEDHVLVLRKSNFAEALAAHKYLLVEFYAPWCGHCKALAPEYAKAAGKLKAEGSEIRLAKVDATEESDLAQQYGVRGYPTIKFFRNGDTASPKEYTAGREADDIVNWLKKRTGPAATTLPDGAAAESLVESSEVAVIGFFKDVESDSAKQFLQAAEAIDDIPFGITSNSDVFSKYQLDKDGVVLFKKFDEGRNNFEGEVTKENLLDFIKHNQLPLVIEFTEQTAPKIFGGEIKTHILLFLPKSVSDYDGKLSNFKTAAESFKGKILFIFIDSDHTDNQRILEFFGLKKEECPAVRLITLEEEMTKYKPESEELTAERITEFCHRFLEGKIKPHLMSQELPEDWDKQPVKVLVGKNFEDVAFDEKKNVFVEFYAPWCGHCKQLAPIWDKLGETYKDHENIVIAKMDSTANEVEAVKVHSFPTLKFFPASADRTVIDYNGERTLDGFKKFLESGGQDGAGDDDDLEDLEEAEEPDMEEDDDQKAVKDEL
smiles,measurement,value
C[C@H]1CN([C@@H](C)CO)C(=O)c2cccc(NS(C)(=O)=O)c2O[C@H]1CN(C)Cc1ccc(Oc2ccccc2)cc1,outcome,inactive
